# Results taken from ChEMBL document CHEMBL3988442, “University of Dundee, Small-Polar-MMV Screening Library” (2021).
# The whole screen tested about 69,000 compounds, of which about 1,000 (1.4%) showed an effect of 50% or more. The full list was thinned out, with strong results kept by preference.
# Tested on: Leishmania donovani
# Test: Leishmania intramacrophage assay
# Format: functional, organism-based
# Design: scale not given: in the data most compounds retested in dose-response had high values
compound,measurement,setting,value
O=C(c1ccc2c(c1)OCO2)N1CCC[C@]2(C[C@H](OCC3CC3)CO2)C1,Percent Effect,"30 µM, 30.03 µM",23.48%
Cc1nnc([C@@]23CCO[C@@H]2CCN(S(=O)(=O)c2ccccc2)C3)o1,Percent Effect,"30.3 µM, […]",56.06%
CCOCCC(=O)N(C)CC1Cc2ccccc2CN1C (stereo not given),Percent Effect,"30.3 µM, […]",29.01%
c1ccc(OCCCNCc2cccs2)nc1,Percent Effect,"30.3 µM, […]",58.66%
CCNC(=O)[C@@H]1C[C@H](N)CN1Cc1ccc(-c2cc[nH]n2)o1,Percent Effect,"30.3 µM, […]",11.56%
O=C1CCCN1CCCN1CCCCC1Cn1cncn1 (stereo not given),Percent Effect,"30.3 µM, […]",26.96%
Cc1nc(N)cc(N2CCCC(COc3cccc(F)c3)C2)n1 (stereo not given),Percent Effect,"30.3 µM, […]",87.26%
Cc1nc(-c2cncnc2C2CCCNC2)no1.Cl.Cl (stereo not given),Percent Effect,"30.3 µM, […]",9.405%
COc1cccc(CN2CCCC3(CCN(C(=O)N4CCCC4)C3)C2)c1.O=C(O)C(F)(F)F (stereo not given),Percent Effect,"30.3 µM, […]",1.476%
CN(Cc1ccsc1)C(=O)c1nc(N2CCCCC2)ncc1Cl,Percent Effect,"30.3 µM, […]",60.89%
CO[C@H]1CCN(C(=O)c2cc(C)on2)C[C@@H]1Cc1ccccc1,Percent Effect,"30.3 µM, […]",-10.42%
CC(NCc1ccc(OCC(N)=O)cc1)c1ccc(Cl)cc1.Cl (stereo not given),Percent Effect,"30.3 µM, […]",32.34%
COCCCNC(=O)COc1ccccc1C(F)(F)F,Percent Effect,"30.3 µM, […]",6.767%
CC1(C)Cc2c(cnn2-c2ccccc2)C(NC2CCSCC2)C1 (stereo not given),Percent Effect,"30.3 µM, […]",17.91%
O=C1CCOC[C@]2(CN(Cc3ccccc3)C[C@H]2c2ccccc2)N1,Percent Effect,"30.3 µM, […]",-10.32%
NCCc1nc(N(Cc2nccs2)C2CC2)c2ccccc2n1,Percent Effect,"30.3 µM, […]",-16.71%
CCS(=O)(=O)CC(=O)N1CCCC(c2noc(C(C)C)n2)C1 (stereo not given),Percent Effect,"30.3 µM, […]",10.94%
CCOCCN1CCN(CC(O)c2ccc(C)c(C)c2)CC1 (stereo not given),Percent Effect,"30.3 µM, […]",32.27%
Cc1nn(C)c(C)c1C1CCCN1C(=O)c1ccc2nnc(C)n2c1 (stereo not given),Percent Effect,30 µM,22.91%
CCC(CO)N(Cc1ccco1)C(=O)c1ccccc1SC (stereo not given),Percent Effect,"30.3 µM, […]",54.97%
CCC(CO)N(Cc1ccco1)C(=O)c1ccccc1NC (stereo not given),Percent Effect,"30.3 µM, […]",33.8%
CCC(CO)N(Cc1ccco1)C(=O)c1cccc(C)c1O (stereo not given),Percent Effect,"30.3 µM, […]",10.11%
FC(F)CN1CCC(NCCc2ccc(-n3cccn3)cc2)CC1,Percent Effect,"30.3 µM, […]",23.28%
CC(CNC1CCN(c2ccccn2)CC1)Oc1ccc(F)cc1 (stereo not given),Percent Effect,"30.3 µM, […]",19.84%
c1cnn(-c2ccc(CCNC3CCN(C4CC4)C3)cc2)c1 (stereo not given),Percent Effect,"30.3 µM, […]",-4.355%
COc1ccc(C(C)CCNC2CCN(c3ccccn3)CC2)cc1 (stereo not given),Percent Effect,"30.3 µM, […]",60.53%
CC(C)COCCNC1CCN(c2ccccn2)CC1,Percent Effect,"30.3 µM, […]",16.23%
c1ccc(N2CCC(NCCc3ccc(-n4cccn4)cc3)CC2)nc1,Percent Effect,"30.3 µM, […]",62.72%
O=C(O)C(F)(F)F.O=C(c1n[nH]c2c1CCN(Cc1nccs1)C2)N1CCCC1,Percent Effect,"30 µM, 30.03 µM",10.02%
COc1cccc(-n2cc(CN(C)Cc3ccnc(C(C)C)n3)cn2)c1,Percent Effect,"30.3 µM, […]",11.44%
CCOCC1CN(C(=O)Cc2ccccn2)Cc2cn(C)nc21 (stereo not given),Percent Effect,"30.3 µM, […]",5.026%
O=C(c1ccco1)N1CCOCC2(C1)CN(c1ccoc1)C(=O)CO2 (stereo not given),Percent Effect,"30.3 µM, […]",15.48%
CCn1cnnc1CCNC(=O)C1COc2ccc(OC)cc2C1 (stereo not given),Percent Effect,"30.3 µM, […]",15.43%
COc1nn(C)c2c1CCCN(C(=O)c1cccc(C)n1)C2.O=C(O)C(F)(F)F,Percent Effect,"30.3 µM, […]",4.327%
COc1nn(C)c2c1CCCN(C(=O)c1ccc3ccccc3n1)C2.O=C(O)C(F)(F)F,Percent Effect,"30.3 µM, […]",-11.56%
COc1nn(C)c2c1CCCN(C(=O)c1cccc3cccnc13)C2.O=C(O)C(F)(F)F,Percent Effect,"30.3 µM, […]",75.35%
COCCNC(=O)CN1CC=C(n2c(C)nc(=O)c3ccccc32)CC1,Percent Effect,"30.3 µM, […]",40.79%
Cc1nnc2n1CCN(CC(=O)NC(C)c1cccc3ccccc13)C2 (stereo not given),Percent Effect,"30.3 µM, […]",-27.74%
Cc1nc2ccccc2c(=O)n1CCC(=O)N1CCCCCC1,Percent Effect,30 µM,21.32%
Cc1nc(=O)c2ccccc2n1C1=CCN(CC(=O)N2CCCC2)CC1,Percent Effect,"30.3 µM, […]",66.01%
Cc1nc2ccccc2c(=O)n1CCC(=O)N1CCCC1,Percent Effect,30 µM,19.05%
Cc1nc(=O)c2ccccc2n1C1=CCN(CC(=O)NC(C)C)CC1,Percent Effect,"30.3 µM, […]",64.5%
CSCCNC(=O)c1ccc(OC2CCN(CC(C)(C)C)CC2)c(Cl)c1,Percent Effect,"30 µM, 30.03 µM",17.7%
COCc1n[nH]c2c1CN(Cc1ccccn1)C2.O=C(O)C(F)(F)F,Percent Effect,"30.3 µM, […]",2.635%
Cc1nc(CN2CC[C@H]3[C@@H]2CCC(=O)N3c2cnn(C)c2)cs1.O=C(O)C(F)(F)F,Percent Effect,"30.3 µM, […]",2.736%
CC(C)(C)C(=O)N1CCN(C(=O)Nc2cnn(CC(F)F)c2)CC1,Percent Effect,"30.3 µM, […]",4.989%
O=C(c1cccnc1)N1CCCC(c2ncncc2-c2ccncc2)C1 (stereo not given),Percent Effect,"30.3 µM, […]",1.341%
CCO[C@@H]1CCN(C(=O)c2cscn2)[C@@H]1Cc1cnn(C)c1,Percent Effect,"30 µM, 30.03 µM",-2.934%
COCCO[C@H]1CCN(C(=O)c2ccc[nH]2)[C@H]1Cc1ccncc1,Percent Effect,"30 µM, 30.03 µM",17.48%
CCO[C@@H]1CCN(C(=O)c2cnc(C)cn2)[C@@H]1Cc1cnn(C)c1,Percent Effect,"30.3 µM, […]",53.66%
COCCO[C@H]1CCN(C(=O)c2ccsc2)[C@H]1Cc1ccncc1,Percent Effect,"30.3 µM, […]",26.31%
CCO[C@@H]1CCN(C(=O)N(C)C)[C@@H]1Cc1cnn(C)c1,Percent Effect,"30.3 µM, […]",27.5%
COCCO[C@H]1CCN(C(=O)c2cnccn2)[C@H]1Cc1ccncc1,Percent Effect,"30.3 µM, […]",54.37%
CN(C)S(=O)(=O)N1CC[C@]2(C[C@@H](Oc3cccnc3)CO2)C1.O=C(O)C(F)(F)F,Percent Effect,"30.3 µM, […]",7.751%
Cc1ccc(N2CCCc3sc(C(=O)NCc4ccc(C)o4)nc32)nn1,Percent Effect,"30.3 µM, […]",18.34%
O=C1N(CCc2ccccc2)CCCC1(O)CNCc1ccc(F)cc1 (stereo not given),Percent Effect,"30.3 µM, […]",14.91%
COCCNCC1(O)CCCN(Cc2ccc(F)c(F)c2)C1=O (stereo not given),Percent Effect,"30.3 µM, […]",36.88%
O=C1N(CCCc2ccccc2)CCCC1(O)CNCc1ccccc1 (stereo not given),Percent Effect,"30 µM, 30.03 µM",54.86%
O=C1N(CCC2CCCCC2)CCCC1(O)CNCCc1ccccc1 (stereo not given),Percent Effect,"30.3 µM, […]",74.42%
O=C1OCCN1CCNCC1(O)CCCN(CCC2CCCCC2)C1=O (stereo not given),Percent Effect,"30.3 µM, […]",27.13%
C=C(C)CNCC1(O)CCCN(Cc2ccc(F)c(F)c2)C1=O (stereo not given),Percent Effect,"30.3 µM, […]",36.85%
O=C1NCCN1CCNCC1(O)CCCN(CCC2CCCCC2)C1=O (stereo not given),Percent Effect,"30.3 µM, […]",17.71%
O=C1N(Cc2ccc(F)c(F)c2)CCCC1(O)CNCC1CCCCC1 (stereo not given),Percent Effect,"30.3 µM, […]",62.26%
O=C1N(CCCc2ccccc2)CCCC1(O)CNCC1CCCCC1 (stereo not given),Percent Effect,"30.3 µM, […]",36.42%
Cc1nsc(N2CCc3sccc3C2)n1,Percent Effect,"30.3 µM, […]",14.81%
